High-throughput results as filed in PubChem BioAssay.
Not all results are given here.
TNAP pNPP inh – human TNAP enzyme inhibitors, primary screen, biochemical, colorimetric, p-nitrophenol readout. 21,000 tested, under 10 active. inhibition, % at 20 µM. purified TNAP, pNPP hydrolysis, absorbance 405 nm. AID 615, 2007
TNAP Pi inh – human TNAP enzyme inhibitors, primary screen, biochemical, colorimetric, phosphate release readout; Alkaline phosphatase, tissue-nonspecific isozyme (Homo sapiens), P05186; purified TNAP, pNPP, malachite green phosphate absorbance; inhibition, % at 20 µM; 21,000 tested, under 10 active; AID 614, 2007
Of the large screens only hits and unclear results are named; the others gave an inactive call.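 Rule for the calls: active = inhibition above 50% at the 20 µM single-dose screen; inactive = the rest.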

O=C(OCCN1C(=O)c2ccccc2C1=O)c1cccc(OC(F)F)c1	none
CC(C)Cc1[nH]c(=O)c(C#N)c2c1CCCC2	none
O=C1CC(c2ccccc2)CC(O)=C1C=NCCN1CCN(C(=O)Nc2ccccc2)CC1 (stereo unspecified)	none
Cc1ccc(S(=O)(=O)Nn2c(C)ccc2C)cc1	none
Cc1nn(C)c(N)c1C(O)(c1nccn1C)C(F)(F)F (stereo unspecified)	none
COc1cccc(/C=C2/CN(C)CC3=C2OC(N)=C(C#N)C3c2cccc(OC)c2)c1 (stereo unspecified)	none
CCCCS(=O)(=O)Nc1ccc(Cc2ccncc2)cc1	none
CCn1c(COc2cccc(OC)c2)nnc1SCC(=O)Nc1cccc(OC)c1	none
C=CCn1c(SCC(N)=O)nnc1-c1cc(Br)ccc1O	none
CN(Cc1ccccc1)C(=O)CSc1nnc(-c2ccco2)n1-c1ccccc1	none
COc1cc2nc(CN3CCN(c4ncc(C(F)(F)F)cc4Cl)CC3)[nH]c(=O)c2cc1OC	none
CC1(C2(O)CC(c3ccccc3)ON2)CCCCC1 (stereo unspecified)	none
CCn1c(SCC(=O)N2CCN(c3ccc(F)cc3)CC2)nnc1-c1ccncc1	none
Cc1ccc(C2Nc3ccccc3C(=O)N2Cc2ccco2)cc1 (stereo unspecified)	none
CCC(NS(=O)(=O)c1ccc(C)cc1)C(=O)Nc1ccc(NC(C)=O)cc1 (stereo unspecified)	none
Cc1cc(NC(=O)CSc2nnnn2Cc2ccccc2)no1	none
CC(C)CC(C(=O)NCc1ccccn1)N1C(=O)c2ccccc2C1=O (stereo unspecified)	none
CCOC(=O)c1c(C)[nH]c(C(=O)C(C)OC(=O)c2cccc(OCc3c(C)noc3C)c2)c1C (stereo unspecified)	none
CCOC(=O)C1CCCN(C/C(O)=C(\C#N)c2nc(-c3ccccc3)cs2)C1 (stereo unspecified)	none
O=S(=O)(NC1CCCC1)c1cccc(S(=O)(=O)N2CCC(n3nnc4ccccc43)CC2)c1	none
O=C(CSc1nnc(-c2ccc(S(=O)(=O)N3CCCC3)cc2)o1)NCc1ccco1	none
CCC(C(=O)Nc1nnc(-c2ccco2)s1)c1ccccc1 (stereo unspecified)	none
Cc1ccc(N(C(C)C(=O)N2CCCCC2)S(C)(=O)=O)cc1C (stereo unspecified)	none
CCOc1ccc2[nH]c(=O)c(CN(CC3CCCN3CC)C(=O)NCc3ccccc3)cc2c1 (stereo unspecified)	none
Cc1ccc(C(=O)NCC(=O)OCC(=O)c2c(N)n(C)c(=O)n(C)c2=O)s1	none
CN(C)CCNC(=O)C(C(=O)c1ccc(F)cc1)n1ccccc1=O (stereo unspecified)	none
CS(=O)(=O)N(CCc1ccccc1)CC(=O)NCc1ccco1	none
CCOc1ccc(N=C(NC#N)SCC(=O)NC2CC2)cc1	none
COc1ccc(OC)c(CC(NC(C)=O)C(=O)NC2CCN(c3nc(C)cc(C)c3C#N)CC2)c1 (stereo unspecified)	none
CC1=C(SCCC#N)S/C(=C2\SC(C)=C(SCCC#N)S2)S1	none
CCN(CC)C(=O)Cn1nc(-c2ccccc2O)nc1SCC(=O)Nc1ccc(OC)cc1	none
c1ccc(-c2csc(-n3cnnn3)n2)cc1	none
CCOC(=O)c1cccc(NC(=O)CSc2nnc(COc3ccccc3C)o2)c1	none
Cc1ccc(NC(=O)CS(=O)CC(=O)Nc2ccc3c(c2)OCO3)cc1Cl (stereo unspecified)	none
COc1ccc(CNC(=O)C2CCCN2S(=O)(=O)c2ccccc2)cc1 (stereo unspecified)	none
CCOC(=O)c1oc2ccc(S(=O)(=O)Nc3ccc4c(c3)n(C)c(=O)n4C)cc2c1C	none
COc1ccc(-c2csc(N3CCC(C(N)=O)(N4CCCCC4)CC3)n2)cc1	none
COCCCn1c(SCC(=O)n2c(C)c(C)c3ccccc32)nnc1-c1ccoc1C	none
O=C(c1cc(Cl)cc(Cl)c1)N1CCOCC1	none
Cn1c(O)c(C=Nc2ccc(Cc3ccncc3)cc2)c(=O)n(C)c1=O	none
COc1ccc(-c2nnc(SC(C)C(=O)Nc3cccc(Cl)c3)o2)cc1 (stereo unspecified)	none
CCOC(=O)c1ccc(NC(=O)NC2CC3CCC(C2)N3Cc2nnnn2C(C)(C)C)cc1 (stereo unspecified)	none
CCOc1c(C)cc2[nH]c(CCC(=O)O)nc2c1C	none
CCOC(=O)c1ccccc1NC(=O)CSc1nc2ccccc2n1CC(=O)N1CCCC1	none
Cn1c(Cl)cnc1C(O)c1ccccc1 (stereo unspecified)	none
Cc1ccc(S(=O)(=O)N2CCN(S(=O)(=O)c3ccc(C)cc3)C3OCCOC32)cc1 (stereo unspecified)	none
CC(C)CCOCC(=O)Nc1cccc(C(=O)O)c1	none
O=C(CCN1CCN(c2ccccc2F)CC1)Nc1ccc2c(c1)OCO2	none
COC(=O)c1ccc(NC(=O)CSc2nnc(COc3ccccc3)n2C)cc1	none
Nc1ccc(Cl)cc1/C(=N/O)c1ccccc1	none
Cn1c(Br)nc2c1c(=O)n(CC(O)COc1ccccc1)c(=O)n2C (stereo unspecified)	none
Cc1ccccc1COc1ccc(/C(O)=C2/C(=O)C(=O)N(CCCn3ccnc3)C2c2ccco2)cc1 (stereo unspecified)	none
COc1ccc(CN2CCN(c3ccccn3)CC2)cc1OCc1ccccc1	none
CN(C)S(=O)(=O)NCc1ccc2c(c1)OCO2	none
